Measured values published in PubChem BioAssay AID624441 (Broad Institute, 2012).

assay: reactive oxygen species induction in U2OS, dose response, U2OS cells, fluorescence, dry powder (AID 624441); settings: U2OS ROS induction, H2DCF-DA fluorescence, hits give high values; at 19.5 µM unless noted;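 active means activation curve reaches 40% at a concentration no higher than the top valid dose tested; inactive means signal falling instead of rising, plus the rest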

Max activation, inactive:
Nc1nc(SCc2ccccc2Cl)ns1 15.6% [at 0.0001 µM]
Cc1ccccc1CSc1nnc(N)s1 9.38%
Nc1nc(SCc2ccc(F)cc2)ns1 27%
Cc1cccc(CSc2nsc(N)n2)c1 19.3% [at 1.2 µM]
Nc1nc(S(=O)(=O)Cc2ccccc2)ns1 20.7% [at 0.0195 µM]
Nc1nc(SCc2ccc(Cl)cc2Cl)ns1 43.7%
Cc1ccccc1CSc1n[nH]c(N)n1 26% [at 0.0195 µM]
O=C(Nc1nc(SCc2ccccc2)ns1)C1CC=CCC1 (configuration not stated) 33.9% [at 38 µM]
O=C(Nc1ccccc1)Nc1nc(SCc2ccccc2)ns1 -12% [at 10 µM]
O=C(Nc1nc(SCc2ccccc2)ns1)C1CCC1 11.4%
Nc1nc(SCc2ccccc2)ns1 18.5% [at 0.3 µM]
Cc1ccccc1CSc1nsc(N)n1 36.4% [at 5 µM]
